# Source: PubChem BioAssay (EPA / NIEHS)
# Records with an inconclusive call do not appear. Active and inactive are the calls of the source. Rule for the calls: active = hit-call score of the fitted dose curve at least 0.9, where 1 is the maximum; inconclusive = response in the unintended direction; inactive = score below 0.9.
# What was measured:
# [1] = target: human Caspase 4 (CASP4), CASP4 (gene 837) (UniProt P49662); assay: NVS_ENZ_hCASP4: NovaScreen (NVS) Enzymatic Assay for human Caspase 4 (CASP4) (AID 2283143)
# Method in brief: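 Compounds were first tested in duplicate at 25 uM, and hits were titrated singly to a 50 uM maximum. Recombinant protease from E. coli was read by fluorescence 2 h post-dose, and activity loss was fitted against the DMSO baseline.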
# [2] = target: human Dual Specificity Protein Phosphatase 3 (DUSP3), DUSP3 (gene 1845) (UniProt P51452); assay: NVS_ENZ_hDUSP3: NovaScreen (NVS) Enzymatic Assay for human Dual Specificity Protein Phosphatase 3 (DUSP3) (AID 2283152);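 note: phosphatase activity of recombinant human DUSP3 on a fluorogenic substrate without cells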
# Method in brief: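 Cell-free fluorescence-intensity enzyme activity assay with recombinant protein and substrate; loss of signal fitted relative to DMSO baseline. Primary screen in duplicate at 25 uM, actives then run in concentration series; measured 0 h after dosing.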
# [3] = target: human Elastase, ELANE (gene 1991) (UniProt P08246); assay: NVS_ENZ_hElastase: NovaScreen (NVS) Enzymatic Assay for human Elastase (AID 2283153)
# Method in brief: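 Concentration-response to 50 uM max, run singly for chemicals passing a threshold (e.g., 30% inhibition) in a duplicate 25 uM single-point screen. Neutrophil-derived human elastase, absorbance read-out of enzyme activity at 1.5 h; DMSO baseline.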
# [4] = target: human AKT serine/threonine Kinase 2 (AKT2), AKT2 (gene 208) (UniProt P31751); assay: NVS_ENZ_hAKT2: NovaScreen (NVS) Enzymatic Assay for human AKT serine/threonine Kinase 2 (AKT2) (AID 2283141)
# Method in brief: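 Cell-free fluorescence/electrophoretic mobility shift readout of recombinant human AKT2 activity, 1 h after chemical dosing. Duplicate primary screen at 25 uM, then singleton concentration-response up to 50 uM; loss of signal versus DMSO baseline.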
# [5] = target: human Caspase 8 (CASP8), CASP8 (gene 841) (UniProt Q14790); assay: NVS_ENZ_hCASP8: NovaScreen (NVS) Enzymatic Assay for human Caspase 8 (CASP8) (AID 2283146)
# Method in brief: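 The primary screen tested compounds in duplicate at a single 25 uM concentration, with actives followed up in concentration series. Activity of recombinant (E. coli) protease was measured by fluorescence 1 h post-dose, as signal loss against DMSO.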
# [6] = target: human Beta-secretase (BACE), BACE1 (gene 23621) (UniProt P56817); assay: NVS_ENZ_hBACE: NovaScreen (NVS) Enzymatic Assay for human Beta-secretase (BACE) (AID 2283140);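 note: hits are inhibitors that reduce fluorescent substrate signal versus DMSO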
# Method in brief: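 Fluorescence intensity read-out of protease activity defines this endpoint; signal loss relative to DMSO baseline marks inhibition. Recombinant enzyme from SF9 cells, cell-free format, 1 h exposure. Single-concentration duplicate screen (25 uM) precedes concentration-series follow-up.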
# [7] = target: human Esterase Plasma (ES), BCHE (gene 590) (UniProt P06276); assay: NVS_ENZ_hES: NovaScreen (NVS) Enzymatic Assay for human Esterase Plasma (ES) (AID 2283157)
# Method in brief: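 Human plasma-derived enzyme, cell-free, colorimetric readout at 0.25 h. Primary screen 25 uM in duplicate; hits (e.g. ≥30% inhibition) rerun singleton up to 50 uM. DMSO = negative control/baseline.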
# [8] = target: human Colony Stimulating Factor 1 Receptor (CSF1R), CSF1R (gene 1436) (UniProt P07333); assay: NVS_ENZ_hCSF1R: NovaScreen (NVS) Enzymatic Assay for human Colony Stimulating Factor 1 Receptor (CSF1R) (AID 2283150)
# Method in brief: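 Compounds screened in duplicate at 25 uM, then concentration-response (top 50 uM) for those passing threshold such as 30% inhibition; recombinant CSF1R activity measured 1 h post-dosing via fluorescent substrate/product mobility-shift separation, loss of signal versus DMSO.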
# [9] = target: human Casein Kinase 1-delta (CK1D), CSNK1D (gene 1453) (UniProt P48730); assay: NVS_ENZ_hCK1D: NovaScreen (NVS) Enzymatic Assay for human Casein Kinase 1-delta (CK1D) (AID 2283148)
# Method in brief: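 Recombinant human CK1-delta, cell-free; fluorescent substrate with electrophoretic mobility-shift separation of product, read 1 h after dosing. Single 25 uM duplicate screen, then concentration-response up to 50 uM; loss of signal vs DMSO.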
# human Dual Specificity Protein Phosphatase 3 (DUSP3), DUSP3 (gene 1845), sequence (P51452 whole entry, looked up): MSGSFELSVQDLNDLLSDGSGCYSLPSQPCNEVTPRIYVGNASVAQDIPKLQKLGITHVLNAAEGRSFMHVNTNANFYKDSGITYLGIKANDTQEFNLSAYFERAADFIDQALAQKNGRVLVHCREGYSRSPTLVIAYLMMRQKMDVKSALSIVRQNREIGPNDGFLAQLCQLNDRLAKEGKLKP
# human Beta-secretase (BACE), BACE1 (gene 23621), sequence (P56817 whole entry, looked up): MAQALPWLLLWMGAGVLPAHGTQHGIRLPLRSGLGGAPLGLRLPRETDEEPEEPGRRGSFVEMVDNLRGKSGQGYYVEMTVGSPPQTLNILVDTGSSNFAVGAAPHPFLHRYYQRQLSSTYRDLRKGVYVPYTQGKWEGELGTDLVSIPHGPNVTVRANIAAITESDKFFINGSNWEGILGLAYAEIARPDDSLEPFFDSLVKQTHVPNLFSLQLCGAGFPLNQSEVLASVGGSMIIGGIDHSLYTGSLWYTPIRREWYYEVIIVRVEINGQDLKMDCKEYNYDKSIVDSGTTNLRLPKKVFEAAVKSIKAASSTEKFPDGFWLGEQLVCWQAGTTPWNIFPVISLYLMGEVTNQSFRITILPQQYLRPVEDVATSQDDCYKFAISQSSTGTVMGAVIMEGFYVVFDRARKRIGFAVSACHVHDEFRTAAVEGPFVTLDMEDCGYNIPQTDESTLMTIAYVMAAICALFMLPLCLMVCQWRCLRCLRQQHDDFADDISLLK
# human Caspase 4 (CASP4), CASP4 (gene 837), sequence (P49662 whole entry, looked up): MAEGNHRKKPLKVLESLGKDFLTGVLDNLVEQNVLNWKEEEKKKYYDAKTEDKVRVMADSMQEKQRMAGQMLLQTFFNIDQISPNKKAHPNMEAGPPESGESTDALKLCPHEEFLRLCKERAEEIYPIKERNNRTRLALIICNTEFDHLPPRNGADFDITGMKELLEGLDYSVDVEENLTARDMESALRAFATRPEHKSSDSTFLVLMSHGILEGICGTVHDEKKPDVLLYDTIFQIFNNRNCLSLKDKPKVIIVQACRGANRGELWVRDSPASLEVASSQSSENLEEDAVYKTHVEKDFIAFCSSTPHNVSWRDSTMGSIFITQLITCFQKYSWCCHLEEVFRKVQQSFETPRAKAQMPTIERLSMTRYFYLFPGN
# human AKT serine/threonine Kinase 2 (AKT2), AKT2 (gene 208), sequence (P31751 whole entry, looked up): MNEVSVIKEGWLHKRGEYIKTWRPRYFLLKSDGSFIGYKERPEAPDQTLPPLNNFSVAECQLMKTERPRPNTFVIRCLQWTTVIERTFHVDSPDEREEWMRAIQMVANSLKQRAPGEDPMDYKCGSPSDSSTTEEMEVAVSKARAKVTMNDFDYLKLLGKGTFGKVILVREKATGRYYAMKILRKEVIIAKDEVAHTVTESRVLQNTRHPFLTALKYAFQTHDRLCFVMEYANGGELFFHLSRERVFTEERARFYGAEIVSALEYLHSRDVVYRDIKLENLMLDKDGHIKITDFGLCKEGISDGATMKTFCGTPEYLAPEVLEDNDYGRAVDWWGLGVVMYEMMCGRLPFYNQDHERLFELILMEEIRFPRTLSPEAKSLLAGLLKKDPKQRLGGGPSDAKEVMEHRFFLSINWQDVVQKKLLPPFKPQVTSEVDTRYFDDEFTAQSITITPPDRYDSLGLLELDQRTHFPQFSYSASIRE
# human Elastase, ELANE (gene 1991), sequence (P08246 whole entry, looked up): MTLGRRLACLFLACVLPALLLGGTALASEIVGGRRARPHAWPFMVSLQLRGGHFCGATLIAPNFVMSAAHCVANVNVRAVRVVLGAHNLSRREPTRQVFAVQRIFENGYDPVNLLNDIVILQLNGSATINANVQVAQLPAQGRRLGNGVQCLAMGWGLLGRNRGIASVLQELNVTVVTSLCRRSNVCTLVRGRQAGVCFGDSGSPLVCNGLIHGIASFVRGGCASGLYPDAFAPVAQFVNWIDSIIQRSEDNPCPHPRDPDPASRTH
# human Esterase Plasma (ES), BCHE (gene 590), sequence (P06276 whole entry, looked up): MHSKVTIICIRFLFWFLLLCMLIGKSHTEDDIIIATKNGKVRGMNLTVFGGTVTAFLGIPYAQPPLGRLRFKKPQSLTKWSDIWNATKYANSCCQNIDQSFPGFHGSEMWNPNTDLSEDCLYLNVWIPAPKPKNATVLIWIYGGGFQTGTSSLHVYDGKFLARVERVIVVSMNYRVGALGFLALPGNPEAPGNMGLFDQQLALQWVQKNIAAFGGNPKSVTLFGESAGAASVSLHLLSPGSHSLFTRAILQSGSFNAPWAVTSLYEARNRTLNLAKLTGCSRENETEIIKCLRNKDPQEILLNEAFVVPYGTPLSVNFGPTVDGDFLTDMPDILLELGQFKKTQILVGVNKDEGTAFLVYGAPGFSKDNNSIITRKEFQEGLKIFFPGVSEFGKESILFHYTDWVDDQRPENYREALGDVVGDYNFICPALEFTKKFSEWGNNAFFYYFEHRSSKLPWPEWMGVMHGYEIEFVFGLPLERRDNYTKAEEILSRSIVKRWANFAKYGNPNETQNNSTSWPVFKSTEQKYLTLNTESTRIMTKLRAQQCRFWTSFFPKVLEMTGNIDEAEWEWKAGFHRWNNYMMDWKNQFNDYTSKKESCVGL
# human Colony Stimulating Factor 1 Receptor (CSF1R), CSF1R (gene 1436), sequence (P07333 whole entry, looked up): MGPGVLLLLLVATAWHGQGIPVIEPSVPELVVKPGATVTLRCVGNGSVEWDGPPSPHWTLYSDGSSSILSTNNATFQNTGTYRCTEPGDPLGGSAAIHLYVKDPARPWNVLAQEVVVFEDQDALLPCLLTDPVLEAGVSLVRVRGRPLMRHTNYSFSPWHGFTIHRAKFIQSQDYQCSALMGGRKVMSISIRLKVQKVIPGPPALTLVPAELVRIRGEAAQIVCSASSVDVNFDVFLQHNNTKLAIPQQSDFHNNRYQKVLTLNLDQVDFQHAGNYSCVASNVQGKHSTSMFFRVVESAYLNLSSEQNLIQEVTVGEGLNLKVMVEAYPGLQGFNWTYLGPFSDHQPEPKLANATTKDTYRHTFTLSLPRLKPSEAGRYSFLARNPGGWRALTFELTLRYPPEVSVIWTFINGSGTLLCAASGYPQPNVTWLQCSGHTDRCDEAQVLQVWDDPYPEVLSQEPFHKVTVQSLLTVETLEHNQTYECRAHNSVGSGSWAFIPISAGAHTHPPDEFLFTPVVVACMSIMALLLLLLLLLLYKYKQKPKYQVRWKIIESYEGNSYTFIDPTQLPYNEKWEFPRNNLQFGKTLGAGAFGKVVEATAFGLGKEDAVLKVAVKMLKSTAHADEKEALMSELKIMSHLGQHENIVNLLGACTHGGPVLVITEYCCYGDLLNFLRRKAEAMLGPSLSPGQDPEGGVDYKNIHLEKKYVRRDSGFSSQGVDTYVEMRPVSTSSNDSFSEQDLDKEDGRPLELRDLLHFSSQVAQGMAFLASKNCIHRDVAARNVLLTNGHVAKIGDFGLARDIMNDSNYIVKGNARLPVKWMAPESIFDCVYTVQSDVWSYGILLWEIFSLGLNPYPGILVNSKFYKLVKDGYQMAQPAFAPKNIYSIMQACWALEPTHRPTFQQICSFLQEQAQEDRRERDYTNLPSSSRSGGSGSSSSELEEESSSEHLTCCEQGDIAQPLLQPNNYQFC
# human Caspase 8 (CASP8), CASP8 (gene 841), sequence (Q14790 whole entry, looked up): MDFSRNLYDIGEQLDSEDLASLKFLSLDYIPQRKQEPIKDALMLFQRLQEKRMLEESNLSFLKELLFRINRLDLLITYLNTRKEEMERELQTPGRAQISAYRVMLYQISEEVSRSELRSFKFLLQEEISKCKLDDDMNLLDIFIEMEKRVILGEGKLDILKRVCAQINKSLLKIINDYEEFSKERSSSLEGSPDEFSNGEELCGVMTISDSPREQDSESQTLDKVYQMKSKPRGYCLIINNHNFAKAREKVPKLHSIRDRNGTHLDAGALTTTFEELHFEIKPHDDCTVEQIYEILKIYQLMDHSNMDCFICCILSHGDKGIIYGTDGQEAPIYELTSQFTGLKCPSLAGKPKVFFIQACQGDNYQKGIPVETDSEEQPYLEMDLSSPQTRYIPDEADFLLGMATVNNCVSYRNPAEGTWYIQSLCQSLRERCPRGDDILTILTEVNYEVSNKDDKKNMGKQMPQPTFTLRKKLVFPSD
# human Casein Kinase 1-delta (CK1D), CSNK1D (gene 1453), sequence (P48730 whole entry, looked up): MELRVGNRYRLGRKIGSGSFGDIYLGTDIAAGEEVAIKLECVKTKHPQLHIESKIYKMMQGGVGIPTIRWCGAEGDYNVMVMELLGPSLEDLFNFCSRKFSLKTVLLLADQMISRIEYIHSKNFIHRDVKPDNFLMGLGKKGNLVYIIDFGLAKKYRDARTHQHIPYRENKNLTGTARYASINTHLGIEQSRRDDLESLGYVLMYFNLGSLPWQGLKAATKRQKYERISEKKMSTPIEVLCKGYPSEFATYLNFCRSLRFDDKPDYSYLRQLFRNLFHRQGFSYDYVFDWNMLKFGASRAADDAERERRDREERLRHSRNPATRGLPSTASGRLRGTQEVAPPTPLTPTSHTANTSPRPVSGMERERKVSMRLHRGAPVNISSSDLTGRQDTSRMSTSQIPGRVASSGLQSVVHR
structure (smiles),measurement,setting,value
COc1cc(-c2nc(NC(=O)c3cc4cc(C)cc(C)c4n3CC(=O)O)sc2CCC2CCCCC2)c(OC)cc1Cl,AC50,[1],14.3 µM (active)
same,AC50,[2],1.23 µM (active)
same,AC50,[3],5.61 µM (active)
CCOC(=O)CCC(=O)OCC,outcome,[4],inactive
CC1(C)CC(N=C=O)CC(C)(CN=C=O)C1 (stereo not drawn),AC50,[4],6.21 µM (active)
same,outcome,[5],inactive
CCCCC(CC)COC(=O)CC(C(=O)OCC(CC)CCCC)S(=O)(=O)O (stereo not drawn),AC50,[6],1.35 µM (active)
same,AC50,[2],14.7 µM (active)
same,AC50,[3],25 µM (active)
same,outcome,[7],inactive
Cc1oc(-c2ccccc2)nc1CCOc1cccc2c1ccn2CCC(=O)O,AC50,[6],9.92 µM (active)
same,AC50,[3],11.9 µM (active)
Cc1nc(-c2ccc3c(c2)CCN(CCC2CCC(NC(=O)/C=C/c4ccc(F)cc4)CC2)CC3)no1 (stereo not drawn),outcome,[1],inactive
same,AC50,[3],18.3 µM (active)
O=c1c(O)c(-c2ccc(O)c(O)c2)oc2cc(O)cc(O)c12,outcome,[4],inactive
same,outcome,[1],inactive
same,outcome,[3],inactive
CC1(C)NC(=O)NC1=O,outcome,[4],inactive
COc1cc(S(=O)(=O)O)c(C)cc1N=Nc1c(O)ccc2cc(S(=O)(=O)O)ccc12,AC50,[1],25 µM (active)
Nc1ccccc1N,outcome,[6],inactive
same,AC50,[2],16.4 µM (active)
same,AC50,[7],17.6 µM (active)
CCc1c(C(=O)NN2CCCCC2)nn(-c2ccc(Cl)cc2Cl)c1-c1ccc(Br)cc1,outcome,[1],inactive
same,outcome,[8],inactive
same,outcome,[3],inactive
COc1ccc(S(=O)(=O)N2C(=O)[C@@](c3ccccc3OC)(N3C[C@H](O)C[C@H]3C(=O)N(C)C)c3cc(Cl)ccc32)c(OC)c1,outcome,[1],inactive
Cc1ccc2ncccc2c1,outcome,[6],inactive
same,outcome,[4],inactive
same,AC50,[9],4.96 µM (active)
CCCCc1ccc2c(n1)[C@@H](c1ccc(OC)cc1C[C@H](C)C(=O)O)[C@H](C(=O)O)[C@H]2c1ccc2c(c1)OCO2,AC50,[6],9.68 µM (active)
same,outcome,[1],inactive
CCCCCC(=O)O,outcome,[4],inactive
Nc1ccc2c(c1)C(=O)c1ccccc1C2=O,AC50,[6],2.16 µM (active)
same,AC50,[1],18.9 µM (active)
same,AC50,[3],15.5 µM (active)
CCCCOC(=O)CCCCCCCCC(=O)OCCCC,AC50,[6],2.12 µM (active)
CCOc1ccc2c(c1)C(C)=CC(C)(C)N2,AC50,[1],15.1 µM (active)
same,AC50,[8],25 µM (active)
